About 83,000 compounds went through this panel and 20% of them were active in at least one assay; those are over-represented in the sample as a whole.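 Assay: single dose, 48 h. Readout: percent growth (0 = no net growth; negative = cell death). Active: <10.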 Active and inactive are the calls of the source.
Tests used:
Assay in all cases: NCI-60 one-dose screen, 48 h (100 = growth as untreated, 0 = no growth, -100 = all killed)
Details in all cases: 10 µM unless noted
HCT-15 colon = test system: HCT-15 colon
HT29 colon = test system: HT29 colon
SNB-75 CNS = test system: SNB-75 CNS
SNB-19 CNS = test system: SNB-19 CNS
U251 CNS = test system: U251 CNS
PC-3 prostate = test system: PC-3 prostate
SK-MEL-5 melanoma = test system: SK-MEL-5 melanoma
UACC-62 melanoma = test system: UACC-62 melanoma
SK-MEL-28 melanoma = test system: SK-MEL-28 melanoma
LOX IMVI melanoma = test system: LOX IMVI melanoma

Measured: growth

CCCCCCCCCCC1OC(C)CC(C)O1 (centres undefined)
inactive: HCT-15 colon 102% | HT29 colon 106% | SNB-75 CNS 95.4% | SNB-19 CNS 109% | U251 CNS 105% | PC-3 prostate 101% | SK-MEL-5 melanoma 107% | UACC-62 melanoma 107% | SK-MEL-28 melanoma 102%

N#CCc1ncc(-c2ccc(C(F)(F)F)cc2)c(NC2CCCCCC2)n1
inactive: HCT-15 colon 22.1% [100 µM] | HT29 colon 14% [100 µM] | SNB-75 CNS 52.5% [100 µM] | SNB-19 CNS 45.2% [100 µM] | U251 CNS 22.4% [100 µM] | SK-MEL-5 melanoma 22.9% [100 µM] | UACC-62 melanoma 42.1% [100 µM] | LOX IMVI melanoma 25% [100 µM] | SK-MEL-28 melanoma 65.8% [100 µM]
active: PC-3 prostate -3.13% [100 µM]

CC(=O)c1ccc2c(c1)c1ccccc1n2C
inactive: HCT-15 colon 102% | HT29 colon 91.1% | SNB-75 CNS 82.5% | SNB-19 CNS 90.8% | U251 CNS 94.8% | PC-3 prostate 89.2% | SK-MEL-5 melanoma 103% | UACC-62 melanoma 83.2% | LOX IMVI melanoma 97.1% | SK-MEL-28 melanoma 107%

CSC1=Nc2c(c(C)c(-c3ccccc3)n2CCCCl)C2=NC(=O)CN12
inactive: HCT-15 colon 64.9% | HT29 colon 23.5% | SNB-75 CNS 21.2% | SNB-19 CNS 81.2% | U251 CNS 51.6% | PC-3 prostate 68.9% | SK-MEL-5 melanoma 50.7% | UACC-62 melanoma 36.7% | LOX IMVI melanoma 49.8% | SK-MEL-28 melanoma 55.9%

Cc1c(O)c(N=Nc2ccc(C(=O)O)c(O)c2)c2ccccc2c1O
inactive: HCT-15 colon 117% | HT29 colon 96.9% | SNB-75 CNS 109% | SNB-19 CNS 105% | U251 CNS 101% | PC-3 prostate 77.4% | SK-MEL-5 melanoma 96.1% | UACC-62 melanoma 92.5% | LOX IMVI melanoma 86.4% | SK-MEL-28 melanoma 131%

O=C1Nc2c(c(=O)n(-c3ccccc3)c3ccccc23)C(c2ccc(Cl)cc2)N1 (centres undefined)
inactive: HCT-15 colon 90.4% | HT29 colon 106% | SNB-75 CNS 80.7% | SNB-19 CNS 60.4% | U251 CNS 85.9% | PC-3 prostate 105% | SK-MEL-5 melanoma 80.4% | UACC-62 melanoma 62.8% | LOX IMVI melanoma 36.4% | SK-MEL-28 melanoma 90.9%

CC1=C(C)C(=O)C(C(C)C2=C(C)C(=O)C(C)=C(C)C2=O)=C(C)C1=O
inactive: HCT-15 colon 99.7% | HT29 colon 68.7% | SNB-75 CNS 96.6% | SNB-19 CNS 99% | U251 CNS 81% | PC-3 prostate 52.4% | SK-MEL-5 melanoma 75% | UACC-62 melanoma 85% | LOX IMVI melanoma 81% | SK-MEL-28 melanoma 117%

COc1cc(/C=C/C(=O)c2ccc(F)cc2)ccc1OCCCCOc1cc2c(cc1OC)C(=O)N1CCCC1C=N2 (centres undefined)
active: HCT-15 colon -46.3% | HT29 colon -49.3% | SNB-75 CNS -8.01% | SNB-19 CNS -35.3% | U251 CNS -100% | PC-3 prostate -38.3% | SK-MEL-5 melanoma -99.7% | UACC-62 melanoma -86% | LOX IMVI melanoma -84.6% | SK-MEL-28 melanoma -42.1%

COc1ccc(CN2C(=O)/C(=C\C(=O)c3ccc(OCCN4CCCCC4)cc3)c3ccccc32)cc1
active: HCT-15 colon 7.62% | HT29 colon 8.95%
inactive: SNB-75 CNS 83.8% | SNB-19 CNS 84% | U251 CNS 80% | PC-3 prostate 81.4% | SK-MEL-5 melanoma 90.9% | UACC-62 melanoma 73.5% | SK-MEL-28 melanoma 91.5%

N=C(N)N=Nc1ccc(NN=C(N)N)cc1
inactive: HCT-15 colon 102% | HT29 colon 91.1% | SNB-75 CNS 76.4% | SNB-19 CNS 94.2% | U251 CNS 91.8% | PC-3 prostate 45.9% | SK-MEL-5 melanoma 94% | UACC-62 melanoma 90.8% | LOX IMVI melanoma 96.4% | SK-MEL-28 melanoma 103%

O=S(=O)(Cc1cccc2c(CS(=O)(=O)c3ccc(Cl)cc3)cccc12)c1ccc(Cl)cc1
inactive: HCT-15 colon 92.8% | HT29 colon 93.7% | SNB-75 CNS 88.1% | SNB-19 CNS 104% | U251 CNS 104% | PC-3 prostate 92% | SK-MEL-5 melanoma 92.3% | UACC-62 melanoma 98.3% | LOX IMVI melanoma 94.1% | SK-MEL-28 melanoma 107%

Cc1ccc(S(=O)(=O)NC(CCC(=O)Nc2ccccc2)C(=O)Nc2ccccc2)cc1 (centres undefined)
active: HCT-15 colon 0.514% | HT29 colon -14.5% | SNB-75 CNS -24.9% | SNB-19 CNS -3.81% | U251 CNS -43.8% | PC-3 prostate -10.4% | SK-MEL-5 melanoma -65.5% | UACC-62 melanoma -45.6% | LOX IMVI melanoma -21.6% | SK-MEL-28 melanoma -33.2%

CC(C)(C)c1ccc([I+]c2ccc(C(C)(C)C)cc2)cc1
inactive: HCT-15 colon 69.4% | HT29 colon 11% | SNB-75 CNS 18.7% | SNB-19 CNS 13.8%
active: U251 CNS 3.28% | PC-3 prostate 0.197% | SK-MEL-5 melanoma -94.7% | UACC-62 melanoma -42.2% | LOX IMVI melanoma -88% | SK-MEL-28 melanoma 6.31%

N#Cc1ccc(OCc2nc(N)nc(N)c2-c2ccc(Cl)c(Cl)c2)cc1
inactive: HCT-15 colon 20.9% | HT29 colon 10.8% | SNB-75 CNS 65.6% | SNB-19 CNS 38.2% | U251 CNS 20.5% | PC-3 prostate 18.9% | SK-MEL-5 melanoma 23.4% | UACC-62 melanoma 12.2% | LOX IMVI melanoma 11.1% | SK-MEL-28 melanoma 54.4%

CCCC[N+](C)(N)CCCC
inactive: HCT-15 colon 98% | HT29 colon 101% | SNB-75 CNS 93.3% | SNB-19 CNS 104% | U251 CNS 106% | PC-3 prostate 90.5% | SK-MEL-5 melanoma 108% | UACC-62 melanoma 105% | LOX IMVI melanoma 87.3% | SK-MEL-28 melanoma 109%

COc1cccc2c1nc1cccc(OC)c1[n+]2[O-]
inactive: HCT-15 colon 47.4% | HT29 colon 53.9% | SNB-75 CNS 58.3% | SNB-19 CNS 46.9% | U251 CNS 46.6% | PC-3 prostate 73.2% | SK-MEL-5 melanoma 62% | UACC-62 melanoma 39.6% | LOX IMVI melanoma 31.9% | SK-MEL-28 melanoma 103%

CC1=C(C)C[C@]2(C(=O)O[C@H]3CCCC[C@@H]32)[S@](=O)C1
inactive: HCT-15 colon 112% | HT29 colon 95.3% | SNB-75 CNS 98.4% | SNB-19 CNS 105% | U251 CNS 98.8% | PC-3 prostate 110% | SK-MEL-5 melanoma 107% | UACC-62 melanoma 104% | LOX IMVI melanoma 97.6% | SK-MEL-28 melanoma 118%

O=C1/C(=C/c2ccc(Cl)cc2)CCC/C1=C\c1ccc(Cl)cc1
active: HT29 colon 6.8% | LOX IMVI melanoma -67.7%
inactive: HCT-15 colon 80.9% | SNB-75 CNS 90.1% | SNB-19 CNS 92.5% | U251 CNS 14.7% | PC-3 prostate 90.8% | SK-MEL-5 melanoma 84.6% | UACC-62 melanoma 80.5% | SK-MEL-28 melanoma 110%

COC(=O)[C@H](Cc1cn(C)cn1)NC(=O)[C@@H](NC(=O)Nc1cc(C(F)(F)F)cc(C(F)(F)F)c1)C(C)(C)C
active: HT29 colon -66.9% [100 µM] | SNB-75 CNS -55.1% [100 µM] | SNB-19 CNS -91.6% [100 µM] | U251 CNS -89.9% [100 µM] | PC-3 prostate -92.9% [100 µM] | SK-MEL-5 melanoma -67.4% [100 µM] | UACC-62 melanoma -88.5% [100 µM] | LOX IMVI melanoma -86.6% [100 µM] | SK-MEL-28 melanoma -92.3% [100 µM]
inactive: HCT-15 colon 70.5% [100 µM]

CNCCCNCCCCNCCCN1C(=O)c2ccc3c4c(ccc(c24)C1=O)C(=O)N(CCCNCc1ccccc1OC)C3=O
inactive: HCT-15 colon 46.8% | SNB-19 CNS 36% | U251 CNS 41.2% | PC-3 prostate 58.7% | SK-MEL-5 melanoma 10.7%
active: HT29 colon 4.56% | SNB-75 CNS -0.885% | UACC-62 melanoma -1.88% | LOX IMVI melanoma 8.88% | SK-MEL-28 melanoma -9.35%

NNC(=O)CNc1ccc2ccccc2c1
inactive: HCT-15 colon 110% | HT29 colon 106% | SNB-75 CNS 104% | SNB-19 CNS 109% | U251 CNS 101% | PC-3 prostate 98% | SK-MEL-5 melanoma 101% | UACC-62 melanoma 98.8% | LOX IMVI melanoma 96% | SK-MEL-28 melanoma 125%

CCCC(C)c1cc(Cc2cc(Cl)cc(Cl)c2O)c(O)c(Cc2cc(Cl)cc(Cl)c2O)c1 (centres undefined)
inactive: HT29 colon 14.4% | SNB-75 CNS 12.2% | SNB-19 CNS 24.2%
active: HCT-15 colon 6.15% | U251 CNS 7.55% | PC-3 prostate 3.76% | SK-MEL-5 melanoma -58.5% | UACC-62 melanoma -5.72% | LOX IMVI melanoma 5.31% | SK-MEL-28 melanoma 8.03%

CC(O)CCC(C)[N+](=O)[O-] (centres undefined)
inactive: HCT-15 colon 102% | HT29 colon 113% | SNB-75 CNS 83.3% | SNB-19 CNS 99.9% | U251 CNS 99.2% | PC-3 prostate 102% | SK-MEL-5 melanoma 102% | UACC-62 melanoma 95.4% | LOX IMVI melanoma 100% | SK-MEL-28 melanoma 98.3%

CC(=O)OCC1O[C@@H](OC(C)=O)[C@@H](NC(=O)NS(=O)(=O)c2ccccc2)C(OC(C)=O)[C@@H]1OC(C)=O (some centres undefined)
inactive: HCT-15 colon 96.6% | HT29 colon 111% | SNB-75 CNS 91.2% | SNB-19 CNS 98.7% | U251 CNS 106% | PC-3 prostate 102% | SK-MEL-5 melanoma 102% | UACC-62 melanoma 101% | SK-MEL-28 melanoma 108%

CCCCCCCCCCCC(=O)OC(C)C(=O)Nc1ccccc1 (centres undefined)
inactive: HCT-15 colon 97% | HT29 colon 99.7% | SNB-75 CNS 71.9% | SNB-19 CNS 95.1% | U251 CNS 97.7% | PC-3 prostate 90.3% | SK-MEL-5 melanoma 118% | UACC-62 melanoma 100% | SK-MEL-28 melanoma 108%

O=C1NCCN1/N=C/c1c(Cl)nc2n1CCS2
inactive: HCT-15 colon 101% | HT29 colon 108% | SNB-75 CNS 101% | SNB-19 CNS 108% | U251 CNS 86.1% | PC-3 prostate 76.3% | SK-MEL-5 melanoma 132% | UACC-62 melanoma 135% | SK-MEL-28 melanoma 107%

Clc1ccc(N/N=C(/c2ccccc2)c2ccccn2)nc1
inactive: HCT-15 colon 16.2% | HT29 colon 36.1% | SNB-75 CNS 43.4% | SNB-19 CNS 60.1% | U251 CNS 42.1% | PC-3 prostate 35.5% | SK-MEL-5 melanoma 25.3% | UACC-62 melanoma 32.5% | SK-MEL-28 melanoma 51.9%

Reference: PubChem BioAssay (NCI)
